We go through eleven compounds from PubChem BioAssay (Tox21).

Experiment [1] is described as follows: qHTS assay to test for compound auto fluorescence at 460 nm (blue) in HEK293 cell free culture (AID 720681). Summed up:
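Test compounds were pinned into cell-free culture medium (DMEM with 10% FBS) and fluorescence was read directly at Ex/Em 405/460 nm. Signals were expressed as fluorescence equivalents of triamterene, with DMSO vehicle as control.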
On the technique in general: In qHTS, concentration-response curves come from the screen itself.

Experiment [2] is described as follows: qHTS assay to test for compound auto fluorescence at 535 nm (green) in HEK293 cell free culture (AID 720682). Summed up:
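Green-label autofluorescence (485 nm excitation, 535 nm emission) measured on compound added to cell-free culture medium (DMEM, 10% FBS). Output is expressed relative to fluorescein.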

Experiment [3] is described as follows: qHTS assay to test for compound auto fluorescence at 590 nm (red) in HEK293 cell free culture (AID 720683). Summed up: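 Tox21 10K library compounds were pinned into cell-free DMEM with 10% FBS and fluorescence was read at excitation 540 nm. Activity is expressed as Rose Bengal sodium equivalency.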
The nature of experiment [4]: qHTS assay to test for compound auto fluorescence at 590 nm (red) in HepG2 cell free culture (AID 720684). Summed up: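 Ex 540 / Em 590 nm read of compound in cell-free MEM (10% FBS). Rose Bengal sodium reference.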
Experiment [5] can be described thus: qHTS assay to test for compound auto fluorescence at 460 nm (blue) in HepG2 cell free culture (AID 720685). Summed up:
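Cell-free plates of MEM plus 10% FBS received 23 nL compound or DMSO vehicle; blue-channel (405/460 nm) intensity scored against triamterene as reference fluorophore.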

Experiment [6] in a line: qHTS assay to test for compound auto fluorescence at 535 nm (green) in HepG2 cell free culture (AID 720686).
Experiment [7] can be described thus: qHTS assay to test for compound auto fluorescence at 460 nm (blue) in HepG2 cells (AID 720687). Summed up:
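Cells (2,000/well in MEM with 10% FBS) attached overnight at 37 C, then were exposed to compound or DMSO for 1 hr at 37 C, 5% CO2. Fluorescence read at Ex/Em 405/460 nm, expressed as triamterene-equivalent signal.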

The target of experiment [8] is Glucocorticoid receptor (Homo sapiens) (UniProt P04150). Put plainly: qHTS assay to identify small molecule agonists of the glucocorticoid receptor (GR) signaling pathway (AID 720691; active means well fitted activation curve with a large enough effect in the signal ratio in the repeat runs, not every such curve was filed as active; the % refers to the signal ratio). Summed up: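 HeLa GR-bla reporter line; cells pre-incubated 4 h, compound in DMSO 18 h at 37 C; LiveBLAzer B/G FRET substrate 2 h RT; fluorescence intensity read-out.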
Sequence of Glucocorticoid receptor (Homo sapiens) (P04150 whole entry, looked up): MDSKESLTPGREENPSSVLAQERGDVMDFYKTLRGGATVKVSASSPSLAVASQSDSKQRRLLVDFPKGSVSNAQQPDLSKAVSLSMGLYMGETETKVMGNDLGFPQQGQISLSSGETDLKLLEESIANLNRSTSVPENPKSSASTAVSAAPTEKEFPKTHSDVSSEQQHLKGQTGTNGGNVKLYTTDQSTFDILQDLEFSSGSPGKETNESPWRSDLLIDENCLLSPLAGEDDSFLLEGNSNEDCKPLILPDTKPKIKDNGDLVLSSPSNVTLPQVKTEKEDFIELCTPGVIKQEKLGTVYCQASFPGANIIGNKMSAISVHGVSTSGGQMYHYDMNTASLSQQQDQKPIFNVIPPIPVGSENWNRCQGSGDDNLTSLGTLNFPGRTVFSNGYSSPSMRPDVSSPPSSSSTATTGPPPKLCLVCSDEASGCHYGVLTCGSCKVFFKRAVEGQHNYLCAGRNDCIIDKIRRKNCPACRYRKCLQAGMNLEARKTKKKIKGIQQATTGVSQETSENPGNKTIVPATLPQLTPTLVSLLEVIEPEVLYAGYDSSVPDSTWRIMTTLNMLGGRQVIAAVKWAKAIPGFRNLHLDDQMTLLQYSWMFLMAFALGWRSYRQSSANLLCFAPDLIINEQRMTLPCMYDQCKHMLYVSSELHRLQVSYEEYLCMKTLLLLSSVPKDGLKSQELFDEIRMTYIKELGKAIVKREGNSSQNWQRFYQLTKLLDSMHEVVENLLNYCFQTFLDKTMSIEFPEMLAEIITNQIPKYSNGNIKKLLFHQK
Experiment [9] has the same target. Put plainly: qHTS assay to identify small molecule antagonists of the glucocorticoid receptor (GR) signaling pathway (AID 720692; active means well fitted inhibition curve with a large enough effect in the signal ratio in the repeat runs, not every such curve was filed as active; the % refers to the signal ratio). Summed up: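 Read-out: beta-lactamase FRET substrate fluorescence, 2 h at room temperature, in HeLa cells stably carrying a GRE-driven bla reporter. Compounds were co-incubated with 5 nM dexamethasone agonist (final) for 18 h at 37 C.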

Experiment [10] can be described thus: qHTS assay to identify small molecule antagonists of the glucocorticoid receptor (GR) signaling pathway - cell viability counter screen (AID 720693). Further: nearly all actives have a fitted effect of over 55% in size.
Experiment [11] in a line: qHTS assay for identifying genotoxic compounds that show differential cytotoxicity against isogenic chicken DT40 cell lines with known DNA damage response pathways - wild type cell line (AID 743012). Further: nearly all actives have a fitted effect of over 60% in size. Further: potency means the concentration at half of the fitted maximal effect. Summed up:
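CellTiter-Glo luminescence readout of viability in wild type DT40 cells after 40 h compound exposure at 37 C/5% CO2; 300 cells/well; reagent incubated 30 min at room temperature before reading.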

A short description of experiment [12]: qHTS assay for identifying genotoxic compounds that show differential cytotoxicity against isogenic chicken DT40 cell lines with known DNA damage response pathways - Rev3 mutant cell line (AID 743014). Further: nearly all actives have a fitted effect of over 55% in size. Further: potency means the concentration at half of the fitted maximal effect.
A short description of experiment [13]: qHTS assay for identifying genotoxic compounds that show differential cytotoxicity against isogenic chicken DT40 cell lines with known DNA damage response pathways - Rad54/Ku70 mutant cell line (AID 743015). Further: nearly all actives have a fitted effect of over 60% in size.
Experiment [14] in a line: qHTS assay to identify small molecule antagonists of the androgen receptor (AR) signaling pathway - cell viability counter screen (AID 743033; further: nearly all actives have a fitted effect of over 45% in size).
A short description of experiment [15]: qHTS assay to identify small molecule antagonists of the androgen receptor (AR) signaling pathway using the MDA cell line - cell viability counter screen (AID 743041; further: nearly all actives have a fitted effect of over 45% in size; further: potency means the concentration at half of the fitted maximal effect). Summed up: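 In this qHTS counter assay, fluorescence intensity after CellTiter-Fluor addition indicated viability of MDA-kb2 AR-luc cells given compounds and R1881 for 16 h at 37C.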
Experiment [16] addresses Androgen receptor (Homo sapiens) (UniProt P10275). Put plainly: qHTS assay to identify small molecule antagonists of the androgen receptor (AR) signaling pathway (AID 743035; active means well fitted inhibition curve with a large enough effect in the signal ratio in the repeat runs, not every such curve was filed as active; the % refers to the signal ratio). Summed up: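 AR-bla HEK293 reporter cells; 4 h settle at 37C/5% CO2; compound + R1881 agonist, 16 h at 37C; LiveBLAzer B/G FRET substrate 2 h RT; fluorescence intensity read. qHTS format.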
The target is the same in experiment [17]. Put plainly: qHTS assay to identify small molecule agonists of the androgen receptor (AR) signaling pathway (AID 743036; active means well fitted activation curve with a large enough effect in the signal ratio in the repeat runs, with a control signal flat, not every such curve was filed as active; the % refers to the signal ratio). Summed up:
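AR-UAS-bla HEK293 cells, plated 4 h before dosing, were treated with compound for 16 h at 37C. beta-Lactamase reporter read after 2 h with LiveBLAzer B/G FRET substrate at room temperature.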

The target is the same in experiment [18]. Put plainly: qHTS assay to identify small molecule agonists of the androgen receptor (AR) signaling pathway using the MDA cell line (AID 743040; further: nearly all actives have a fitted effect of over 20% in size). Summed up:
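Cell-based luciferase reporter: MDA-kb2, MMTV promoter (AR + GR response elements). 16 h compound exposure at 37C; ONE-Glo, 30 min RT, luminescence.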

The target is the same in experiment [19]. Put plainly: qHTS assay to identify small molecule antagonists of the androgen receptor (AR) signaling pathway using the MDA cell line (AID 743042; further: nearly all actives have a fitted effect of over 55% in size). Summed up:
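MDA-kb2 cells (human breast carcinoma, stably carrying an MMTV-luciferase reporter responsive to AR and GR) were plated at 3,000 cells/well and preincubated 5 hr at 37C, then given compound plus R1881 agonist for 16 h. ONE-Glo luminescence was read.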

A number with no mark means an inactive call. Results filed as inconclusive are left out. Calls of active or inactive are those of the source. Unless noted, the call rests on the fitted dose curve; in most records, active means well fitted curve in the direction sought with a large enough effect in the repeat runs; inconclusive means weak or mixed curves; inactive means no such curve, though single readings can be large; an effect the other way counts as inactive or inconclusive.
On the % scale 0 is the no-effect control and ±100 the full control effect.

Sequence of Androgen receptor (Homo sapiens) (P10275 whole entry, looked up): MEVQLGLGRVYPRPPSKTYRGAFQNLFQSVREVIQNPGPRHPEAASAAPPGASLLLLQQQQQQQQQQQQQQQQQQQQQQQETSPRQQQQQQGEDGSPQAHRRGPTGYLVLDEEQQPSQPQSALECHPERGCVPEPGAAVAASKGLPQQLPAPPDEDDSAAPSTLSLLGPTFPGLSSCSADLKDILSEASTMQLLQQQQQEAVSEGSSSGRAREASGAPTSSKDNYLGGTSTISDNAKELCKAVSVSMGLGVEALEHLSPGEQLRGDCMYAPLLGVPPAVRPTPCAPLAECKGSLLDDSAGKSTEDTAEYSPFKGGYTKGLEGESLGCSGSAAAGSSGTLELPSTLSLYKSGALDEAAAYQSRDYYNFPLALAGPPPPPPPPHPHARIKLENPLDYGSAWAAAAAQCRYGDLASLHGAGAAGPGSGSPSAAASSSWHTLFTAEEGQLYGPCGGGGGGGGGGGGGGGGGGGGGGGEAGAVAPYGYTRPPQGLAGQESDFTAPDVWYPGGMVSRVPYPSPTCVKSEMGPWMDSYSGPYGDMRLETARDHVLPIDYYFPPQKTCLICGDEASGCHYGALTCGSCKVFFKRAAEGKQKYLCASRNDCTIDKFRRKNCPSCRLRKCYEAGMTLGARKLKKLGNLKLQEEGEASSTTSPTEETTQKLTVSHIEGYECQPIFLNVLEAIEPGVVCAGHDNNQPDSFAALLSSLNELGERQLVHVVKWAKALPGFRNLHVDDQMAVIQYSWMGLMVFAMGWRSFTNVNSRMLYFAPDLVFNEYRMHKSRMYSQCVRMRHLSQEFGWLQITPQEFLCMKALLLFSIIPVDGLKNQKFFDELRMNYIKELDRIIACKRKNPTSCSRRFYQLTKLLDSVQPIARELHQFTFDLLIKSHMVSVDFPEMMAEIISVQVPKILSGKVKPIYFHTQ

For the compound `CC(=O)OCCc1ccccc1`, the Potency entry in [1], in experiment [5], in [7], in experiment [8], in [9] and in experiment [10] was “inactive” in each case. Moreover, the Potency entry in [11], in experiment [12], in experiment [13], in experiment [14] and in [15] was “inactive” in each case. The result in experiment [2], in [3], in experiment [4] and in experiment [6] was inactive.
On to `N#Cc1cc2ccccc2c2ccccc12`, for which the Potency entry in experiment [1], in experiment [5], in experiment [7], in experiment [8], in experiment [9] and in experiment [10] was “inactive” in each case. The Potency result in experiment [13] and in experiment [15] was “inactive” throughout. For the same compound, the outcome in experiment [2], in experiment [3], in experiment [4] and in experiment [6] was inactive.
In the case of `OCC1CC2CC1C1CCC(CO)C21` (stereo not drawn), the Potency result in experiment [1], in experiment [5], in experiment [7], in experiment [10] and in [14] was “inactive” each time. Also, the compound was called inactive in experiment [2], in experiment [3], in [4] and in experiment [6]. For the same compound, the Potency in experiment [12] was 54.5 µM (active).
As for `NC1CCN(c2nc3c(cc2F)c(=O)c(C(=O)O)cn3-c2ccc(F)cc2F)C1` (stereo not drawn), the Potency entry in experiment [1], in [5], in [7], in experiment [8], in experiment [10] and in experiment [15] was “inactive” each time. The compound was classed as inactive in [2], in experiment [3], in experiment [4] and in experiment [6]. Besides, the Potency in experiment [11] was 10.6 µM (active); in [12] it was 13.3 µM (active).
Consider `CCCCCCCCCC(=O)OCC`, for which the Potency result in [1], in [5], in experiment [7], in experiment [10], in [11] and in experiment [12] was “inactive” in each case. In addition, the Potency result in experiment [13], in experiment [14] and in [15] was “inactive” throughout. For the same compound, the compound was called inactive in experiment [3], in experiment [4] and in experiment [6].
Take `C=CCCCCCC`: the Potency result in experiment [1], in [5], in [7], in [8], in [9] and in experiment [10] was “inactive” throughout. The Potency entry in experiment [11], in [12], in experiment [13] and in [15] was “inactive” each time. Moreover, the call in experiment [2], in experiment [3], in experiment [4] and in experiment [6] was inactive.
In the case of `CC(O)C1CCCCC1` (stereo not drawn), the Potency entry in experiment [1], in experiment [5], in [7], in experiment [8], in [9] and in experiment [10] was “inactive” in each case. Further, the Potency entry in experiment [11], in experiment [12], in experiment [13], in [14] and in [15] was “inactive” in each case. Besides, the result in experiment [2], in experiment [3], in experiment [4] and in experiment [6] was inactive.
As for `O=C(O)COC(=O)Cc1ccccc1Nc1c(Cl)cccc1Cl`, the activity change in [2] was 0.0139% [at 18.6 µM]. For the same compound, the fluorescence, % of fluorescent control in experiment [3] is -0.172% [at 18.6 µM]; in experiment [5], 0.0872% [at 18.6 µM]; in experiment [7] it was 0.0219% [at 18.6 µM]. Besides, the fluorescence, % of Rose Bengal in experiment [4] is -0.0238% [at 18.6 µM]. The fluorescence, % of fluorescein control in [6] is 0.0255% [at 18.6 µM]. Moreover, the Potency entry in experiment [10], in experiment [11], in experiment [12], in experiment [13], in [14] and in experiment [16] was “inactive” in each case. In addition, the Potency entry in [18], in [15] and in experiment [19] was “inactive” throughout. The result in experiment [17] was inactive.
For the compound `O=C(O)Cn1c(C(=O)Nc2nc(-c3ccccc3Cl)cs2)cc2ccccc21`, the Potency entry in [1], in [5], in experiment [7], in [8], in experiment [9] and in [10] was “inactive” throughout. Further, the Potency entry in experiment [11], in [13], in experiment [14] and in [15] was “inactive” throughout. In addition, the compound was classed as inactive in experiment [2], in [3], in experiment [4] and in experiment [6].
Regarding `C=C(C)C(=O)OCCOc1ccccc1`, the Potency entry in experiment [1], in [5], in experiment [7], in experiment [8], in experiment [9] and in [10] was “inactive” each time. For the same compound, the Potency entry in experiment [14], in experiment [18], in experiment [15] and in [19] was “inactive” in each case. Besides, the compound was classed as inactive in experiment [2], in [3], in experiment [4], in experiment [6] and in experiment [17].
`O=C=NC1CCC(CC2CCC(N=C=O)CC2)CC1` (stereo not drawn): the Potency result in experiment [1], in experiment [5], in experiment [7], in experiment [8], in [9] and in experiment [10] was “inactive” in each case. Also, the Potency result in experiment [14] was “inactive”. In addition, the result in [2], in experiment [3], in experiment [4] and in [6] was inactive. In addition, the results for the Potency in experiment [12] and in [15] were 54.5 µM (active) and 6.86 µM (active), respectively.
